# The list is not random: actives were taken first. Their share in the collection is about 3.1%.
# MLL AF4-AF9 inh: blocks AF4 peptide binding to human AF9 | AID 651704 | AlphaScreen, biotin-AF4 peptide binding to FLAG-AF9 | inhibition, % at 10 µM | 350,000 compounds, 0.47% hits;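 active = every replicate reaching a set inhibition limit, whatever the replicate mean, cut at about 25% in these data; inconclusive = mean inhibition reaches that limit but some replicates miss it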;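 note: 0% = plate neutral control median and 100% = total signal loss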
# DENV2 CPE: DENV2-induced cell death inhibition. DENV2-infected cells, cytopathic effect rescue, plate reader. CPE inhibition, % at 9.99 µM. 350,000 compounds, 1.7% hits; in the data active = CPE inhibition above about 20%, passing the limit was not always enough; inconclusive = no clear call, values can overlap the other calls; tested in BHK-21 cells;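 note: 0% = median of neutral control wells and 100% = median of positive control wells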
# RAD52 inh: RAD52 (human) annealing inhibition | P43351 | recombinant RAD52 DNA annealing, FRET fluorescence | inhibition, % at 18.7 µM | 360,000 compounds, 0.46% hits;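 active = every replicate showing at least 50% inhibition; inconclusive = mean inhibition at least 50% but not in every replicate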
# Target sequence (P43351 whole entry, looked up): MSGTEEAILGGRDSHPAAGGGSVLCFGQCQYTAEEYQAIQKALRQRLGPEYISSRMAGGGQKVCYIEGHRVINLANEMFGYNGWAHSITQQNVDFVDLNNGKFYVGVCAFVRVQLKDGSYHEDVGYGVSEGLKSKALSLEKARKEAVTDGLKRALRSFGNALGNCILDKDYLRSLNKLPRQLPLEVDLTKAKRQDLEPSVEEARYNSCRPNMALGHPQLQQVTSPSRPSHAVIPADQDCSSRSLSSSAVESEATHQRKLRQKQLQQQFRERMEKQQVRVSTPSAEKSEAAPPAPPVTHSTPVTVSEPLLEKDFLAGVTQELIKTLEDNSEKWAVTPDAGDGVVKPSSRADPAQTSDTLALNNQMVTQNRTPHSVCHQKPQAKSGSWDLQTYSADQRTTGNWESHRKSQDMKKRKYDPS
# RAD54 inh: RAD54 (human) branch migration inhibition; Q92698; RAD54 Holliday junction branch migration, FAM/BHQ fluorescence; inhibition, % at 10.4 µM; 360,000 compounds, 0.14% hits; AID 602329;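 active = mean normalized replicate activity at least 40 and at least half of replicates scoring 40 or more; inconclusive = only one of the two criteria met; inactive = mean below 40 and under half of replicates reaching 40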;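 note: 0% = median of neutral control wells and 100% = median of positive control wells; inhibitors cause a drop in the FAM fluorescence signal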
# dFosB activator: mouse delta FosB homodimer activation; P13346; purified delta FosB, TAMRA-CDK5 oligo fluorescence polarization; percent of positive-control signal above neutral wells; activation, % at 25 µM; 340,000 compounds, 0.99% hits;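 active = mean activation above about 17%, with every replicate also reaching it, limit read from the data, passing the limit was not always enough; inconclusive = only one of the two conditions met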
# INS-1E GSIS act: primary screen for activators of insulin secretion dependent on glucose, INS-1E cells, GLuc reporter luminescence. AID 743287. activation, % at 16.6 µM. INS-1E GLuc reporter insulin secretion, 2-3 h. 370,000 compounds, 0.61% hits;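 active = lowest replicate activation of at least 40%, so every replicate reaches that level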;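 note: 0% = median of neutral control wells and 100% = median of IBMX positive control wells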
# Active calls of the source: *; ? = inconclusive; / = no result shown; ! = not active in a repeat.
SMILES,MLL AF4-AF9 inh,DENV2 CPE,RAD52 inh,RAD54 inh,dFosB activator,INS-1E GSIS act
C[C@@H]1CN([C@@H](C)CO)C(=O)c2cc(-c3ccc(F)cc3)cnc2O[C@H]1CN(C)CC1CCCC1,-8,54*,18,0,/,-7
Cc1ccccc1-c1cnc2c(c1)C(=O)N([C@H](C)CO)C[C@H](C)[C@@H](CN(C)C(=O)c1ccncc1)O2,-3,-6,-4,3,/,7
Cc1ccc(S(=O)(=O)N(C)C[C@H]2Oc3ccc(NC(=O)NC4CCCCC4)cc3CC(=O)N([C@@H](C)CO)C[C@H]2C)cc1,1,-4,26,-6,/,-12
COc1ccccc1C#Cc1ccc([C@@H]2[C@H]3CN(CCC(F)(F)F)CCCCN3[C@H]2CO)cc1,6,-12,21,9,/,-35
C[C@H](CO)N1C[C@H](C)[C@H](CN(C)C(=O)CCC(F)(F)F)OCc2ccccc2-c2c(n(C)c3ccccc23)C1=O,-3,-1,5,8,/,-2
CN(C)C(=O)c1cccc(-c2ccc([C@@H]3[C@@H](CO)N4C(=O)CN(C(=O)C5CCCCC5)C[C@H]34)cc2)c1,3,39*,11,/,/,-11
COc1cccc(C#Cc2ccc([C@@H]3[C@@H](C#N)N(C(=O)C4CC4)[C@H]3CO)cc2)c1,-1,26*,-4,-12,/,6
C[C@H](CO)N1C[C@H](C)[C@@H](CN(C)C(=O)Cc2ccccc2)OCCCC[C@H](C)Oc2ccc(NC(=O)Nc3cccc4ccccc34)cc2C1=O,-2,24*,-33,2,/,6
COc1ccc(NC(=O)N2CCCCN3[C@H](CO)[C@@H](c4ccc(C#CCC(C)C)cc4)[C@@H]3C2)cc1,-9,-25,9,-2,/,-22
C[C@H](CO)N1C[C@H](C)[C@@H](CN(C)C(=O)Nc2ccc3c(c2)OCO3)Oc2c(NC(=O)NC3CCCCC3)cccc2C1=O,/,/,/,/,/,-17
CO[C@H]1CN(C)C(=O)c2cc(NC(=O)c3cnccn3)ccc2OC[C@@H](C)NC[C@@H]1C,-2,6,-67,-11,/,12
Cc1ccc(NS(=O)(=O)c2cccc(C(=O)N/N=C/c3c(C)nn(-c4ccccc4)c3N3CCCC3)c2)c(C)c1,/,/,/,/,-5,-35
O=C(NC[C@@H]1N[C@@H](CO)[C@H]1c1ccc(C2=CCCCC2)cc1)c1ccc(F)cc1,14,52*,-60,-11,/,-8
COc1cc(/C=C/C(=O)OCC(=O)N2CCCCCC2)ccc1OCC#N,-1,/,-17,-1,-3,16
Cc1cc(=O)[nH]c(SCc2cn3ccccc3n2)n1,-4,16,-11,/,-10,73*
COc1ccc(NC(=O)NNC(=O)COc2ccc3ccccc3c2)cc1OC,-1,-7,5,-8,-28,0
COc1ccc(OC(=O)N(C)C[C@@H]2OCc3cn(nn3)CCCC(=O)N([C@H](C)CO)C[C@H]2C)cc1,2,18,7,-9,/,11
CC(C)(C)Cc1c(-c2ccc(Br)cc2)nc2ccc(Br)cn12,1,101*,-14,-13,/,-4
CSc1nc(N2CCOCC2)c2sccc2n1,-5,1,-1,/,-1,76*
C[C@@H]1CCCCO[C@H](CN(C)C(=O)Nc2ccc(C(F)(F)F)cc2)[C@H](C)CN([C@H](C)CO)C(=O)c2cc(NC(=O)C3CCCCC3)ccc2O1,-1,32*,-16,-1,/,-5
c1coc(CNc2nc(N3CCCCC3)nc3ccccc23)c1,/,/,/,-8,-8,/
O=C(C1CC1)N1CC2(C1)[C@@H](c1ccccc1)[C@@H](CO)N2CCC(F)(F)F,0,0,-16,/,/,-15
O=S(=O)(NC[C@H]1N[C@@H](CO)[C@H]1c1ccc(C2=CCCC2)cc1)c1ccccc1,-2,32*,-15,5,/,13
COc1ccc(CN(C)C[C@@H]2OCCCC[C@@H](C)Oc3ccc(NC(=O)CCC(F)(F)F)cc3C(=O)N([C@H](C)CO)C[C@H]2C)cc1,2,30*,4,2,/,-22
C[C@@H]1NC(=O)[C@H](CCC(N)=O)NC(=O)c2cc([N+](=O)[O-])cc(I)c2NCCC[C@@H](C(N)=O)NC1=O,-4,1,-5,-5,-1,0
SMILES,MLL AF4-AF9 inh,DENV2 CPE,RAD52 inh,RAD54 inh,dFosB activator,INS-1E GSIS act
CO[C@H]1CN(C)C(=O)c2ccc(NC(=O)C3CC3)cc2OC[C@@H](C)N(C(=O)c2ccccc2F)C[C@@H]1C,-2,2,-2,9,/,0
CSc1ccccc1NC(=O)c1cc2c(=O)n3ccccc3nc2s1,-1,22*,-26,6,-6,0
CC(NC(=O)COC(=O)c1ccccc1O)c1ccccc1 (stereo not drawn),0,-9,-6,-7,/,13
N#C[C@@H]1[C@H](c2ccc(-c3ccc(F)cc3)cc2)[C@@H](CO)N1c1nc(-c2ccccc2)cs1,2,?,63*,/,/,-5
O=S(=O)(NCC1CCCO1)c1ccc(Cl)nc1 (stereo not drawn),-8,2,-14,/,-5,44*
CCOC(=O)N1CCN(C(=O)C2CCN(C(=O)c3ccccc3C)CC2)CC1,-1,5,-42,7,-16,106*
COc1ccccc1NC(=O)N1CC(=O)N2[C@H](C1)[C@@H](c1ccc(C#Cc3ccc(F)cc3)cc1)[C@@H]2CO,-1,69*,-7,/,/,4
Cc1ccccc1S(=O)(=O)N1CC[C@@H]2[C@@H](CO)N(C)c3ccc(-c4ccccc4)cc3[C@@H]21,4,-1,-3,3,/,0
C[C@H]1CCCCO[C@H](CN(C)S(=O)(=O)c2ccc(Cl)cc2)[C@@H](C)CN([C@@H](C)CO)C(=O)c2cc(NC(=O)Cc3ccccc3)ccc2O1,2,109*,16,-3,/,-12
CCC(=O)N(C)C[C@@H]1Oc2ncc(Br)cc2C(=O)N([C@H](C)CO)C[C@H]1C,-2,29*!,-4,-3,/,-1
C[C@@H]1CCCCO[C@H](CN(C)Cc2ccc3c(c2)OCO3)[C@@H](C)CN([C@@H](C)CO)C(=O)c2cc(NC(=O)Nc3ccc(F)cc3)ccc2O1,19,-10,19,-2,/,-13
COc1ccc(C)cc1N/C(N)=N/c1nc(C)cc(C)n1,-3,-7,18,/,-4,-3
COc1ccc(CCN2C(=O)C=CC2=O)cc1OC,5,11,-18,/,5,205*
CCSC1=N/C(=C\c2ccc3c(c2)OCO3)C(=O)S1,/,/,/,-10,0,-9
NC(=O)c1ccsc1NC(=O)COC(=O)CNC(=O)c1ccc(Cl)cc1,0,-3,-13,0,6,50*
CCN1C(=O)CS/C1=N\S(=O)(=O)c1ccc(Cl)cc1,-1,3,-16,-7,-3,-1
